# Results as given in PMC13083723 (Patterns, 2026).
# Screen size: about 5,400 compounds; about 190 (3.5%) showed an effect of 50% or more. Shown is part of a subset that was picked to be rich in strong results. Starred links: 1 amine or outer side, 2 acyl side, 3 side chain; linkers in the order of their positions; H or OH if unused. Positions of bridges follow the written chain, without caps; N, C: chain ends. Non-standard residues stand in square brackets, D forms with d. Residues, ends and D or L forms follow the SMILES beside them. *: point of attachment. X5 = NC1=N[C@@H](O)C[C@H]([C@H](N[*:1])C(=O)[*:2])N1; ΔAla(Z-3-ureido) = NC(=O)N/C=C(\N)C(=O)O; β3hOrn = NCCC[C@H](N)CC(=O)*; Dap = NC[C@H](N)C(=O)O
# Test system: Vero-E6
# Assay: primary screen, phospholipidosis by LipidTOX staining; higher = more effect of the substance
# Conditions: 10 µM
# Summary of the method: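 Drug-induced phospholipidosis detected with HCS LipidTOX Red reagent in Vero-E6 cells. Compounds tested at 10 μM, with amiodarone (10 μM) as positive control and DMSO (0.1 v/v %) as vehicle.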
row,Compound,result_ITMP
1,Cc1c(C(=O)Nc2ccc(N3C[C@@H](C)O[C@@H](C)C3)nc2)cccc1-c1ccc(OC(F)(F)F)cc1,-6.29%
2,Cc1onc(-c2ccccc2)c1C(=O)NC1C(=O)N2[C@@H]1SC(C)(C)[C@@H]2C(=O)[O-] (stereo partly shown),-4.06%
3,CCC(=O)O[C@@H](OP(=O)(CCCCc1ccccc1)CC(=O)N1C[C@H](C2CCCCC2)C[C@H]1C(=O)[O-])C(C)C (stereo partly shown),-3.03%
4,O=C(O[C@H]1C[C@H]2CC[C@@H](C1)[N+]21CCCC1)C(O)(c1ccccc1)c1ccccc1,-3.78%
5,Cc1ncc(COP(=O)([O-])O)c(CN(CCN(CC(=O)[O-])Cc2c(COP(=O)(O)O)cnc(C)c2[O-])CC(=O)[O-])c1[O-].[Mn+2],-10.5%
6,Cc1[nH]c(/C=C2\C(=O)Nc3ccc(S(=O)(=O)N(C)c4cccc(Cl)c4)cc32)c(C)c1C(=O)N1CCN(C)CC1,7.98%
7,COc1cccc([C@@H](C)NCCCc2ccccc2Cl)c1,70.1%
8,CN1CCC(Nc2ncc3ncnc(Nc4ccc(F)c(Cl)c4)c3n2)CC1,76.5%
9,COc1cc2c(Nc3ccc(NC(=O)c4ccccc4)cc3)ncnc2cc1OCCCN1CCOCC1,-3.61%
10,C[C@H](Oc1cc(-c2cnn(C3CCNCC3)c2)cnc1N)c1c(Cl)ccc(F)c1Cl,70.2%
11,COc1ccc(C(=O)/C(Cc2cc(OC)c(OC)c(OC)c2)=C(\C(=O)[O-])c2ccc3c(c2)OCO3)cc1,-3.57%
12,Oc1ccc2c3c1OC1C(O)CCC4(O)C(C2)N(CC2CCC2)CCC314 (stereo not shown),1.96%
13,CC(=O)c1ccc2c(c1)N(CCCN1CCN(CCO)CC1)c1ccccc1S2,74.4%
14,Clc1ccc2c(c1)C(N1CCNCC1)=Nc1ccccc1O2,70%
15,Cc1cc(S(=O)(=O)[O-])c2c(C)ccc(C(C)C)cc1-2,-3.22%
16,CC#C[C@@H](CC(=O)[O-])c1ccc(OCc2cccc(-c3ccc(C(F)(F)F)cc3)c2)cc1,2.55%
17,CN1C[C@@H]2c3ccccc3Oc3ccc(Cl)cc3[C@H]2C1.CN1C[C@H]2c3ccccc3Oc3ccc(Cl)cc3[C@@H]2C1,65.2%
18,NCCC[C@H](N)CC(=O)N[C@H]1CNC(=O)[C@H]([C@H]2C[C@H](O)N=C(N)N2)NC(=O)/C(=C/NC(N)=O)NC(=O)[C@H](CO)NC(=O)[C@H](CO)NC1=O (β3hOrn-[Dap]SS[ΔAla(Z-3-ureido)][X5]; lactam 1-C),-3.72%
19,c1cnc2c([O][Ga]([O]c3cccc4cccnc34)[O]c3cccc4cccnc34)cccc2c1,5.3%
20,C=C[C@@]1(C)CC(=O)[C@]2(O)[C@@]3(C)[C@@H](O)CCC(C)(C)[C@@H]3C(OC(=O)CCN(C)C)C(OC(C)=O)[C@@]2(C)O1 (stereo partly shown),4.63%
21,CN[C@@H]1C[C@@H](c2ccc(Cl)c(Cl)c2)c2ccccc21,71.1%
22,CCOc1ccc(/N=C(/C)Nc2ccc(OCC)cc2)cc1,3.29%
23,O=C(NCCCN1CCCCCC1)C(c1ccccc1)C1CCCCC1 (stereo not shown),36.5%
24,CCCCc1nc(Cl)c(C(=O)O)n1Cc1ccc(-c2ccccc2-c2nnn[nH]2)cc1,-4.07%
25,NC(=O)OC[C@@H]1[C@H](NC(=O)/C(=N\OCC(=O)[O-])c2csc(N)n2)C(=O)N1S(=O)(=O)[O-],0.72%
26,CC(=O)NCC(=O)N1[C@@H]2CC[C@H]1c1ccc(Nc3ncc(C(F)(F)F)c(NC4CCC4)n3)cc12,2.85%

row,Compound,result_ITMP
1,O=C(O)c1ccc2[nH]cc(CCCCN3CC=C(c4ccccc4)CC3)c2c1,-12.5%
2,CN(C)CCCN1c2ccccc2Sc2ccc(Cl)cc21,104%
3,CN1C2CC[C@@H]1C[C@@H](OC(=O)[C@H](CO)c1ccccc1)C2,-4.79%
4,Cc1ccc(C(=O)Nc2cccc(C(F)(F)F)c2)cc1Nc1nc(-c2cccnc2)nc2c1cnn2C,-4.6%
5,O=C([O-])[C@H](O)[C@@H](O)[C@H](O)[C@H](O)CO,-4.67%
6,COc1cc2cc(c1Cl)N(C)C(=O)C[C@H](OC(=O)C(C)C)[C@]1(C)O[C@H]1[C@H](C)[C@@H]1C[C@@](O)(NC(=O)O1)[C@H](OC)/C=C/C=C(\C)C2,-0.8%
7,N[C@@H](CSS(=O)(=O)[O-])C(=O)O,-1.62%
8,Cc1nc(Nc2cnn(C3CCNCC3)c2)nc2c1N(C)C(=O)c1cc3ccccc3cc1N2C,103%
9,CS(=O)(=O)CCNCc1ccc(-c2ccc3ncnc(Nc4ccc(OCc5cccc(F)c5)c(Cl)c4)c3c2)o1,91.4%
10,C=CC(=O)Nc1cc2c(Nc3ccc(F)c(Cl)c3)ncnc2cc1C#CC(C)(C)N1CCN(C)CC1,36.6%
11,CCC1=C[C@@H]2C[N@](C1)Cc1c([nH]c3ccccc13)[C@@](C(=O)OC)(c1cc3c(cc1OC)N(C)[C@H]1[C@@](O)(C(=O)OC)[C@H](OC(C)=O)[C@]4(CC)C=CCN5CC[C@]31[C@@H]54)C2,7.31%
12,CCOc1nc2cccc(C(=O)O)c2n1Cc1ccc(-c2ccccc2-c2nc(=O)o[nH]2)cc1,-0.57%
13,CN1[C@@H]2CC[C@H]1C[C@@H](OC(=O)c1c[nH]c3ccccc13)C2.CN1[C@@H]2CC[C@H]1C[C@H](OC(=O)c1c[nH]c3ccccc13)C2,19.1%
14,CC(CN(C)C)CN1c2ccccc2Sc2ccc(C#N)cc21 (stereo not shown),42.4%
15,Clc1cccc(N2CCNCC2)c1,4.14%
16,CN1CCN(c2ccc(C(=O)Nc3n[nH]c4ccc(Cc5cc(F)cc(F)c5)cc34)c(NC3CCOCC3)c2)CC1,96.5%
17,OC[C@H]1O[C@@H]2O[C@H]3[C@H](O)[C@@H](O)[C@@H](O[C@H]4[C@H](O)[C@@H](O)[C@@H](O[C@H]5[C@H](O)[C@@H](O)[C@@H](O[C@H]6[C@H](O)[C@@H](O)[C@@H](O[C@H]7[C@H](O)[C@@H](O)[C@@H](O[C@H]8[C@H](O)[C@@H](O)[C@@H](O[C@H]1[C@H](O)[C@H]2O)O[C@@H]8CO)O[C@@H]7CO)O[C@@H]6CO)O[C@@H]5CO)O[C@@H]4CO)O[C@@H]3CO,-4.2%
18,OC[C@@H](O)[C@@H](O)CO,-7.96%
19,Nc1cccc(CNC(=O)c2ccc(Oc3ccc(OCc4cccc(F)c4)cc3)nc2)c1,-1.49%
20,COc1cc2nccc(Oc3ccc(NC(=O)C4(C(=O)Nc5ccc(F)cc5)CC4)cc3)c2cc1OC,0.07%
21,Clc1ccccc1CN1CCc2sccc2C1,5.84%
22,CSc1ccc(C(=O)c2nc(O)[nH]c2C)cc1,-1.45%
23,CC1(C)CC[C@]2(NC(=O)C(C)(F)F)CC[C@]3(C)C(C(=O)C=C4[C@@]5(C)C=C(C#N)C(=O)C(C)(C)[C@@H]5CC[C@]43C)C2C1 (stereo partly shown),-22.1%
24,CCOC(=O)Nc1ccc2c(c1)N(C(=O)CCN1CCOCC1)c1ccccc1S2,-8.3%
25,OCCN1CCN(CCCN2c3ccccc3Sc3ccc(Cl)cc32)CC1,84.7%
26,O=S(=O)(c1ccccc1)c1cnc2c(N3CCNCC3)cccc2c1,39.6%
